# Assay results from PubChem BioAssay AID2685 (National Center for Advancing Translational Sciences (NCATS), 2010).
# The whole screen tested about 320,000 compounds, of which about 2,100 (0.66%) were called active. Roughly 53% stayed inconclusive and do not appear here. The call rests on the fitted dose curve; in most records, active means well fitted inhibition curve with a large enough effect in the signal ratio, with a control signal flat (not every such curve was filed as active); inconclusive means small, poorly fitted or top-dose-only effect, or effect the other way, or a change in a side signal; inactive means flat fitted curve, though single readings scatter; the % refers to the signal ratio. What follows is part of a selection rich in actives, with near analogues and random picks from the rest.
# Experiment: qHTS Assay for Lipid Storage Modulators in Drosophila S3 Cells;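 on cell number change: cells counted by Cell Tracker Red CMTPX staining in the red channel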
# Settings: BODIPY lipid droplet fluorescence, 18-24 h, cells fed with added oleic acid; cell number change: measured here: cell count max response; series mostly up to 46.1 µM
# From the text: NIH Molecular Libraries Probe Production Centers Network [MLPCN] NIH Chemical Genomics Center [NCGC] MLPCN Grant: 1 R03 MH085686-01 Assay Submitter (PI): Beller, Mathias; Max-Planck-Institut fur Biophysikalische Chemie NCGC Assay Overview: Storing lipids as a reservoir for energy or the anabolism of elementary metabolites is a common feature of probably all cells and is conserved from bacteria to humans. The universal cellular lipid storage organelle is the so-called lipid storage droplet (LD). Although ubiquitous, LDs share a simple structure composed of a hydrophobic core that harbors the storage lipids, which is shielded by a droplet-specific phospholipid monolayer to which proteins are attached. The current model of LD biogenesis involves an incorporation of the lipid core into the membrane leaflets of the endoplasmic reticulum (ER) followed by a subsequent budding-like maturation of a LD, which ultimately pinches off. Once released, LD volume can increase by localized lipogenesis or fusion of existing droplet. Storage lipids are re-mobilized enzymatically by lipase activity. Lipase regulation in the adipocyte is heavily studied and involves multiple components including catecholamine signaling, the LD-associated proteins Perilipin and comparative gene identification (CGI-58) and at least two lipases named hormone sensitive lipase (HSL) and adipocyte triglyceride lipase (ATGL). LD regulation outside of the adipocyte is poorly understood and only few components are known. However, there is an urgent need to learn more about ectopic fat depots as mislocalized storage of lipids, for example in the liver or muscle, is an eminent health problem associated with insulin resistance or the metabolic syndrome. We developed a laser-scanning cytometer assay to enable 1,536-well screening and combined the results of the small molecules screen with an RNAi database based on lipid storage.
# Triacsin C (Sigma-Aldrich T-4540), an inhibitor of long-chain fatty acyl CoA synthetase that blocks synthesis of triglycerides, was used as a positive control for lipid under-storage. A total of 23 nL of compound solution of different concentrations were transferred to the assay plates using a Kalypsys pin tool equipped with a 1,536-pin array containing 10-nL slotted pins (FP1S10, 0.457-mm diameter, 50.8 mm long; V&P Scientific). One microliter of oleic acid (400 uM) was added, and the plate was lidded with stainless steel rubber gasket lined lids containing pinholes. […] Fluorescence was detected by excitation of the fluorophores with a 488-nm laser on an Acumen Explorer (TTP Lab Tech). The total intensity in channel 2 (500-530 nm) reflected lipid droplet accumulation. Cells were detected using channel 3 (575-640 nm) with 5-um width and 100-um depth filters. The ratio of the number of objects in PMT channel 2 over the number of objects in PMT channel 3 was also calculated. Percent activity was computed relative to an internal control (100% inhibited lipid droplet deposition due to the presence of 20 uM Triacsin C), which was added to 32 wells/plate.
# Potency means the concentration at half of the fitted maximal effect.
SMILES,Potency,cell number change [%]
CCCn1nc(C(=O)N2CCN(S(=O)(=O)c3ccc(C)c(C)c3)CC2)c2ccccc2c1=O,11.6 µM (active),29.1
COc1ccc(C(=O)NCCCCCC(=O)O)cc1OC,9.2 µM (active),-16
CC(=O)Nc1ccc(S(=O)(=O)NCCC(=O)NCCCc2ccccc2)cc1,1.64 µM (active),6.57
CCc1c(C)sc(NC(=S)NC(C)C2CCCO2)c1C(=O)OC (stereo not drawn),inactive,8
Cc1ccc(S(=O)(=O)c2nc(-c3ccccc3Cl)oc2NCCCN2CCOCC2)cc1,inactive,
COc1ccc(CC(=O)NCC(=O)N/N=C/c2c[nH]c3ccccc23)cc1,inactive,14.2
COc1ccccc1CN1CCCC(C(=O)N2CCCCC2)C1 (stereo not drawn),inactive,-12.4
Cc1cccc(N2CC3=C(C2=O)C(c2ccccc2)NC(=O)N3C)c1 (stereo not drawn),inactive,28.8
Cc1ccc(NC(=O)CCNS(=O)(=O)c2cccc3nonc23)cc1,inactive,12.6
Cc1cc(S(=O)(=O)NCc2cccnc2)ccc1-n1cnnn1,inactive,2.93
CC(=O)c1nn(-c2ccc(Cl)cc2)c(=O)[nH]c1=O,inactive,
COc1ccc(CC(=O)N/N=C(\C)CC(=O)Nc2ccc3c(c2)OCCO3)cc1OC,inactive,-9.52
Nc1nc(-c2ccccc2)c(-c2ccccc2)n1N,inactive,
CCOC(=O)[C@H]1[C@H]2COc3ccc(Cl)cc3[C@@H]2N2C(=O)c3ccccc3NC(=O)[C@@]12C,inactive,-17
O=C(N/N=C/c1ccccc1Cl)c1cccc(F)c1,inactive,0.333
CC(Oc1ccccc1)c1nnc(SCC(=O)NC2CC2)n1C (stereo not drawn),inactive,17.8
C=CCOc1c(CNC2CCCC2)cc(Cl)cc1OC,inactive,36.7
CCS(=O)(=O)N1CCN(C(=O)c2cccc3ccccc23)CC1,inactive,17.9
COc1ccc(OC)c(CNC(=O)C2CCC(=O)N(CCCN3CCCC3=O)C2)c1 (stereo not drawn),inactive,15.9
CCC(C)(C)NC(=O)CN(C(=O)c1snc(C(N)=O)c1N)c1ccc2c(c1)OCCO2,inactive,19.8
O=C(Cn1nnc(-c2cccs2)n1)NCc1ccco1,inactive,14.3
Cc1ccc(N(C(=O)CCCC(=O)Nc2ccccn2)C(C(=O)NC2CCCC2)c2ccc(O)cc2)cc1C (stereo not drawn),inactive,-6.35
O=[N+]([O-])c1cccc(-c2nnc3n2CCCCC3)c1,inactive,8.75
CC(C)(C)c1cc(C(=S)N2CCN(CCO)CC2)cc(C(C)(C)C)c1O,inactive,
CN1C(C(=O)NCc2ccco2)CC2Cn3c(nc4cc5ccccc5cc43)C21 (stereo not drawn),inactive,2.89

SMILES,Potency,cell number change [%]
O=C(Nc1ccc(F)cc1)c1ccc2[nH]c(=O)c(=O)[nH]c2c1,inactive,25.6
Cc1ccc(C)n1NC(=O)c1ccc(Cl)cc1Cl,inactive,0.742
CCOc1ccc(-n2cnnn2)cc1S(=O)(=O)NCCc1ccc(OC)c(OC)c1,inactive,
N#C/C(=C/c1ccccc1)C(=O)NCc1ccccc1,2.59 µM (active),18.6
Cc1cccc(NC(=O)CS(=O)(=O)c2cn(C)c3ccccc23)c1,inactive,-0.98
COc1ccc(CCNC(=O)c2cc3c(=O)n4ccccc4nc3n(CCCN3CCOCC3)c2=N)cc1OC,inactive,3.54
CCOC(=O)c1sc(NC(=O)CCc2ccccc2)nc1C,inactive,3.17
CCOC(=O)C1CCN(c2cc3c(cc2NC(=O)c2ccccc2)n(C)c(=O)n3C)CC1,3.66 µM (active),
c1ccc2cc(OCc3nc4ccccc4[nH]3)ccc2c1,inactive,-24.1
O=C(NNS(=O)(=O)c1ccccc1)c1ccc([N+](=O)[O-])cc1,inactive,3.57
O=C(NC1CC1)c1cc(-c2ccccn2)nc2ccccc12,inactive,-1.09
CC(=O)c1c(C)[nH]c(C(=O)Nc2ccccn2)c1C,29.1 µM (active),-7.6
CCOc1ccc(NC(=O)CCC(=O)NNC(=O)Nc2ccc(Cl)cc2)cc1,inactive,10.6
O=C(NC(Cc1ccccc1)C(=O)O)/C(=C\c1ccccc1)NC(=O)c1ccco1 (stereo not drawn),inactive,-6.67
COc1ccc(F)cc1S(=O)(=O)Nc1cccc(C(=O)O)c1,inactive,
Cc1ccc(C(=O)Nc2cccc(C(F)(F)F)c2)cc1Nc1ncnc2nc[nH]c12,inactive,-0.327
CCN(CC)c1ccc(/C=N/NC(=S)NC)c(O)c1,inactive,2.22
Cc1nn(-c2ccccc2)c(=S)n1-c1ccccc1,32.6 µM (active),-7.47
O=C(Nc1ccc(C(=O)N2CCCCC2)cc1)Nc1cccc(Cl)c1,13 µM (active),
CCOc1ccc(-n2c(SCC(=O)NCc3ccco3)nnc2-c2c[nH]c3ccccc23)cc1,inactive,
Cc1ccc(C2=NOC(=O)/C2=C\C=C\c2ccccc2)cc1,4.61 µM (active),-25.2
COc1cc(C)c(Cl)cc1S(=O)(=O)NCc1ccncc1,inactive,-7.29
Cc1ccnc(NC(=O)CCC(=O)N(CC(=O)NCc2ccccc2)Cc2ccccc2)c1,inactive,14.2
Cc1ccc(NS(=O)(=O)c2ccc(NS(=O)(=O)c3cccs3)cc2)cc1,inactive,
